Experimental data as given in PubChem BioAssay (NCATS).
Inconclusive results are not listed. Values without a mark were called inactive. Activity calls are given as the source filed them. Calls come from the whole dose curve; as a rule, active = well fitted inhibition curve with a large enough effect; inconclusive = small, poorly fitted or top-dose-only effect; inactive = flat fitted curve, though single readings scatter. Where a SMILES comes first, the peptide text is derived from it. [ ]: non-standard residue; d: D form. ξ: configuration not given here. ξLac(3-iPr) = CC(C)CC(O)C(=O)O; NMeV = CN[CH](C(=O)O)C(C)C; βAla = NCCC(=O)O

assay: Primary qHTS for inhibitors of nuclear receptor binding SET domain protein 2 (NSD2) in an isogenic RCH-ACV NSD2 p.E1099K mutant (9B) (AID 1645876); conditions: RCH-ACV (leukaemia line) NSD2 E1099K (9B) viability, CellTiter-Glo, 72 h; series mostly up to 44.9 µM; activity change, negative = viability loss: at the top concentration; note: nearly all actives have a fitted effect of over 70% in size
% is set by controls: 0 for no effect and ±100 for the full control effect; potency is the fitted concentration of half-maximal effect.

With O=C(O[C@H]1[C@@H]2C[C@@H]3OC[C@](O)([C@@H]1Cl)[C@H]2C(O[C@@H]1O[C@H](CO)[C@@H](O)[C@H](O)[C@H]1O)O3)c1ccc(O)c(O)c1 (some centres undefined) the “outcome” value was “inactive [at 17.3 µM]”.
In the case of C[C@@H]1C(=O)O[C@H]2[C@H](O)C34[C@H]5C[C@@H](C(C)(C)C)C36[C@@H](OC(=O)[C@@H]6O)O[C@@]4(C(=O)O5)[C@@]12O (some centres undefined), the “outcome” value is reported as “inactive [at 17.3 µM]”.
With C[C@@]12C[C@]3(O)O[C@H](O1)[C@]1(COC(=O)c4ccccc4)[C@H]3C[C@@]12O[C@@H]1O[C@H](CO)[C@@H](O)[C@H](O)[C@H]1O the “outcome” value was “inactive [at 17.3 µM]”.
With COc1cc2c(cc1O)[C@H](c1ccc(O[C@@H]3O[C@H](CO)[C@@H](O)[C@H](O)[C@H]3O)c(OC)c1)[C@@H](CO)[C@](O)(CO)C2 the “outcome” value was “inactive [at 17.3 µM]”.
In the case of CC(C)=CCC/C(C)=C/CC/C(C)=C/COC1OC(COC2OCC(OC3OCC(O)C(O)C3O)C(O)C2O)C(O)C(OC2OC(C)C(OC3OC(C)C(OC4OCC(OC5OC(C)C(O)C(O)C5O)C(O)C4O)C(O)C3O)C(O)C2O)C1O (centres undefined), the outcome is reported as “inactive [at 9.23 µM]”.
In the case of C=C1[C@H](OC(C)=O)[C@H]2[C@@H](OC(C)=O)[C@](C)(OC(C)=O)C[C@]2(OC(C)=O)C(=O)[C@H](C)/C=C/C(C)(C)C(=O)[C@H](OC(=O)C(C)CC)[C@H]1OC(C)=O (some centres undefined), the “outcome” value is reported as “inactive [at 17.3 µM]”.

First: CCn1cc(NC(=S)Nc2cc(Cl)ccc2OC)c(C(N)=O)n1
Second: COC(=O)CC(O)CC(O)/C=C/c1c(C)ccc2c1C(O)CC(C)C2 (centres undefined)
The “activity change, negative = viability loss” value of the first is lower: -13.4% for the first, -5.53% for the second.

Compared with CC1=CC(=O)C(=C(C)C)CC2C1CCC2(C)O (centres undefined), CC(=O)C12OC(C)(C)OC1CC1C3CCC4=CC(=O)C=CC4(C)C3(F)C(O)CC12C (centres undefined) is lower in “activity change, negative = viability loss” value: -14.1% for the first, -33.8% for the second.

First: C=C(C(=O)O)C1CCC2(C)CCC(O)C(=C)C2C1 (centres undefined)
Second: C[C@]12C=C[C@@]3(CCC4[C@](C)(CO)CCC[C@@]4(C)C3CC1)C2 (some centres undefined)
The “activity change, negative = viability loss” value of the first is higher: -3.63% for the first, -7.31% for the second.

First: O=C(c1ccc2nccnc2c1)N1CCCCC1
Second: COc1ccc(CN2C(=O)C(=O)c3cc(S(=O)(=O)N4CCC[C@H]4COc4cccnc4)ccc32)cc1
The “activity change, negative = viability loss” value of the first is lower: -0.87% for the first, 3.39% for the second.

First: CC(O)CO[C@@H]1O[C@H](CO)[C@@H](O)[C@H](O)[C@H]1O (some centres undefined)
Second: CC(O)CCC1C(CO[C@@H]2O[C@H](CO)[C@@H](O)[C@H](O)[C@H]2O)CC(O)CC1(C)C (some centres undefined)
The “activity change, negative = viability loss” value of the first is lower: -2.22% for the first, 4.09% for the second.

Going from CC1C=CC2CCCCC2C1CCC1CC(O)CC(=O)O1 (centres undefined) to CC(=O)c1c(O)cc(O[C@@H]2O[C@H](CO)[C@@H](O)[C@H](O)[C@H]2O)cc1O, the “activity change, negative = viability loss” value falls from 1.2% to -7.43%.

Going from O=C(O)/C=C/c1cc2c(cc1O[C@@H]1O[C@H](CO)[C@@H](O)[C@H](O)[C@H]1O)OCO2 to O=C(O)c1ccc(OC2OC(CO)C(O)C(O)C2O)cc1 (centres undefined), the “activity change, negative = viability loss” value falls from -0.707% to -3.6%.

First: CC1(C)C2CC=C(COC3OC(COC4OCC(O)(CO)C4O)C(O)C(O)C3O)C1C2 (centres undefined)
Second: C=CC1(C)C=C2CCC3C(C)(C)C(O[C@@H]4O[C@@H](CO)[C@H](O)[C@H]4O)CCC3(C)C2CC1O[C@@H]1O[C@H](C)[C@H](O)[C@H](O)[C@H]1O (some centres undefined)
The “activity change, negative = viability loss” value of the first is higher: -6.92% [at 17.3 µM] for the first, -16.1% [at 17.3 µM] for the second.

Going from CC12CCC(OC3OC(CO)C(O)C(OC4OC(CO)C(O)C(O)C4O)C3O)CC1CCC1C2CCC2(C)/C(=C3/COC(=O)C3)CCC12O (centres undefined) to C[C@@H]1CC[C@]2(C(=O)O[C@@H]3O[C@H](CO)[C@@H](O)[C@H](O)[C@H]3O)CC[C@]3(C)C(=CCC4[C@@]5(C)C[C@@H](O)[C@H](O)[C@](C)(C(=O)O)C5CC[C@]43C)[C@@H]2[C@]1(C)O (some centres undefined), the “activity change, negative = viability loss” value rises from -11% [at 17.3 µM] to 0.608% [at 17.3 µM].

Going from O=C(O[C@H]1[C@@H]2C=CO[C@@H](O[C@@H]3O[C@H](CO)[C@@H](O)[C@H](O)[C@H]3O)[C@@H]2[C@@]2(CO)O[C@@H]12)c1ccccc1 to C=C[C@@](C)(O)CC/C=C(\C)C(=O)O[C@@H]1[C@@H]2O[C@]2(C)[C@H]2[C@H](O[C@@H]3O[C@H](CO)[C@@H](O)[C@H](O)[C@H]3O)OC=C[C@@]12O, the “activity change, negative = viability loss” value rises from -11.4% [at 17.3 µM] to -6.98% [at 17.3 µM].

Going from C[C@H](C/C=C/C(C)(C)O)[C@H]1CC[C@@]2(C)[C@@H]3[C@@H](O[C@@H]4O[C@H](CO)[C@@H](O)[C@H](O)[C@H]4O)C=C4C(CC[C@H](O)C4(C)C)[C@]3(C=O)CC[C@]12C (some centres undefined) to C/C(=C\CCC(C)CCO)C(=O)O[C@@H]1[C@@H](O)[C@H](OC2OC=C(C(=O)O)C3CCC(C)(O)C23)O[C@H](CO)[C@H]1O (some centres undefined), the “activity change, negative = viability loss” value rises from -12.7% [at 17.3 µM] to -6.04% [at 17.3 µM].

First: C=C(C)C1CC[C@]2(C(=O)O)CC[C@]3(C(=O)O)[C@H](CCC4[C@@]5(C)CC[C@H](O)C(C)(C)C5CC[C@]43C)C12 (some centres undefined)
Second: CC(=O)OC1C(OC(=O)c2ccccc2)C2C(C)(C)CC(=O)CC2(C)C23CCC(C)(C2)C(O)CC13 (centres undefined)
The “activity change, negative = viability loss” value of the first is higher: -0.727% [at 17.3 µM] for the first, -23.4% [at 17.3 µM] for the second.

First: CCOc1cc(C)c(Cl)cc1S(=O)(=O)n1cnc2ccccc21
Second: C=CC[C@]12C[C@@H](OC)C(=O)C(OC)=C1O[C@@H](c1cc(OC)c3c(c1)OCO3)[C@@H]2C
The “activity change, negative = viability loss” value of the first is lower: -17.4% [at 17.3 µM] for the first, -1.97% [at 17.3 µM] for the second.

First: CC(C)CC1OC(=O)C2CCCN2C(=O)CCNC(=O)C(Cc2ccccc2)NC(=O)C(C(C)C)N(C)C(=O)C(C(C)C)N(C)C1=O (centres undefined) (cyclo([ξLac(3-iPr)][NMeV][NMeV]F[βAla]P); configuration not given here)
Second: CC1=C(C(=O)O)/C(=C\CO[C@@H]2O[C@H](CO)[C@@H](O)[C@H](O)[C@H]2O)C(OC(=O)/C=C\c2ccc(O)cc2)C1 (some centres undefined)
The “activity change, negative = viability loss” value of the first is higher: -9.12% [at 17.3 µM] for the first, -16% [at 17.3 µM] for the second.

In the case of O=C(O)CC(=O)OC[C@H]1O[C@@H](Oc2ccc3c(c2)OC[C@H]2c4cc5c(cc4O[C@@H]32)OCO5)[C@H](O)[C@@H](O)[C@@H]1O, the “activity change, negative = viability loss” value is reported as -12.6% [at 17.3 µM].

For C[C@@H]1O[C@@H](O[C@H]2[C@H](OC(=O)[C@]34CCC(C)(C)C[C@H]3C3=CCC5[C@@]6(C)C[C@H](O)[C@H](O[C@@H]7O[C@H](CO)[C@@H](O)[C@H](O)[C@H]7O)[C@@](C)(CO)C6[C@H](O)C[C@@]5(C)[C@]3(C)CC4)OC[C@H](O)[C@@H]2O)[C@H](O)[C@H](O)[C@H]1O[C@@H]1OC[C@@H](O)[C@H](O[C@@H]2OC[C@](O)(CO)[C@H]2O)[C@H]1O (some centres undefined), the activity change, negative = viability loss was -10.4% [at 9.23 µM].

For Nc1nc2c(c(=O)[nH]1)C[C@@H](CCc1ccc(C(=O)N[C@@H](CCC(=O)O)C(=O)O)cc1)CN2, the Potency was 11.5 nM (active).
For O=C1NC(=O)C(c2cn3c4c(cccc24)CCC3)C1c1c[nH]c2ccccc12 (centres undefined), the Potency was 1030 nM (active).
For N=c1nc2n(cc1F)C1OC(CO)C(O)C1O2 (centres undefined), the Potency was 57.8 nM (active).
